High-throughput results from PubChem BioAssay.
Sampled rows, rich in hits. Any-hit rate of the full collection: about 0.96%.
sEH inhibitor: blocks human soluble epoxide hydrolase activity; 91,000 compounds, 0.34% hits; inhibition, % at 2 µM; recombinant human sEH enzymatic activity assay; AID 707; P34913; in the data active = inhibition above about 80%
Target sequence (P34913 whole entry, looked up): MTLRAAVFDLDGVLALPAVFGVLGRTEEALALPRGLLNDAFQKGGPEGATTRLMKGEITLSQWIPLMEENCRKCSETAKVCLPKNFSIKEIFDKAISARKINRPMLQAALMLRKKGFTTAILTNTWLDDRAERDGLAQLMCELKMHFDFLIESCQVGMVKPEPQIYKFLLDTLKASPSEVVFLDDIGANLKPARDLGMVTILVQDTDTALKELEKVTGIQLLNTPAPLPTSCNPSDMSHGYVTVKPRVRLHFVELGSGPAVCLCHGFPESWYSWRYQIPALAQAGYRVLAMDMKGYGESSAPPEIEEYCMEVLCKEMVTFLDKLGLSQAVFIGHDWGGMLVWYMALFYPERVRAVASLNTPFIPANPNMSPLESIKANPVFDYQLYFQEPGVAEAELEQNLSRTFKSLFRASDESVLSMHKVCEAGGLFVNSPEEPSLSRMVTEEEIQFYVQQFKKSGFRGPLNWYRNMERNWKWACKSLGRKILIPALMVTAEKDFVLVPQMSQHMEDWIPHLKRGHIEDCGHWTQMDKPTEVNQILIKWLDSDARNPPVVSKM
sEH activator: soluble epoxide hydrolase (human) activation | AID 717 | 91,000 compounds, 0.04% hits | purified human sEH enzymatic activity, activator screen | activation, % at 2 µM; in the data active = activation above about 37%
E-sel TNF inh: TNF alpha driven E-selectin expression inhibition; inhibition, % at 2 µM; HUVEC TNFa-induced E-selectin immunofluorescence, high content; AID 1246; 120,000 compounds, 0.71% hits;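 active = inhibition above the batch mean plus 3 SD, and confirmed as a hit on visual image review, cut at about 43% in these data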;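 also: 0% = TNF-stimulated DMSO wells and 100% = unstimulated control wells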
F-actin modifier: alters cytoskeleton assembly in HUVEC cells. HUVEC TNFa F-actin phalloidin imaging, high content. inhibition, % at 2 µM. 91,000 compounds, 0.18% hits;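 active = inhibition above the batch mean plus 3 SD and confirmed as a hit by visual image inspection, cut at about 30% in these data, passing the limit was not always enough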
Phagocytosis inh: macrophage phagocytosis inhibition; AID 1029; inhibition, % at 5 µM; J774A.1 macrophage IgG-bead phagocytosis, imaging; 110,000 compounds, 0.07% hits;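 active = inhibition above the mean of the plate negative controls plus 5 SD, cut at about 13% in these data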;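 also: phagocytic index as fraction of beads internalized from green versus red external bead signal; plate controls were DMSO negative control for no effect and cytochalasin-D positive control for full effect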
sdo1 growth: restores growth of sdo1-depleted yeast | z-score at 10 µM | 140,000 compounds, 0.21% hits | S. cerevisiae sdo1-depleted JHY4D growth rescue, OD600 30 h; stronger effect = higher value; pdr5 snq2 efflux-pump mutant strain;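 active = z-score above 3 at both the 24 hr and the 30 hr optical density reads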;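 also: z-score against mean and SD of all compound wells on the same plate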
An asterisk follows results filed as active; . = not tested or not shown; [ ] = another dose, or the depositor's remark.

SMILES | sEH inhibitor | sEH activator | E-sel TNF inh | F-actin modifier | Phagocytosis inh | sdo1 growth
CCCc1nnc(SCC(=O)N2CCCC(C)C2)n1CC1CCCO1 (stereo unspecified) | 8 | -4 | 7 | -5 | -3 | 0.54
Cc1cccn2c(=O)c(/C=N/O)c(N3CCOCC3)nc12 | . | . | 5 | . | . | .
FC(F)(F)c1nc(-c2cccnc2)ncc1-c1nnnn1-c1ccccc1 | -3 | 3 | -29 | 9 | . | -0.05
CCOc1ccc(OCc2ccc(C(=O)OCc3ccccn3)o2)cc1 | . | . | -44 | . | 2 | -1.4
CCN(CC)CCNC(=O)C(C)c1nn(CC)c(=O)c2ccccc12 (stereo unspecified) | -7 | 5 | 12 | -11 | . | 1.2
CS(=O)(=O)N1CCc2cc(-c3csc(NC(=O)Cc4cccs4)n3)ccc21 | 5 | -3 | 93* | 48 | 5 | -1.3
COc1cc(C(=O)Nc2ccc3c(c2)C(=O)c2ccccc2C3=O)cc(OC)c1OC | . | . | 64* | . | -8 | 0.05
O=C(COC(=O)c1ccccn1)c1ccc(Br)cc1 | . | . | -68 | . | 1 | -0.31
COc1ccc(S(=O)(=O)N2C3CCC2CC(NC(=O)NC2CCCCC2)C3)cc1 (stereo unspecified) | 98* | -98 | 7 | 8 | -1 | -0.53
CCOC(=O)C1C(=O)CC(C)(O)C(C(=O)OCC)C1c1ccc(OC)cc1 (stereo unspecified) | 7 | -5 | . | -26 | 0 | 0.84
Cc1ccc(-n2c(C)cc(C=C(C#N)C#N)c2C)cc1 | -10 | 11 | 52* | -1 | 2 | -1
Cc1cc(C(=O)Nc2nc3c(s2)CCCC3)no1 | 2 | -1 | 40* | . | 3 | 0.18
O=C(Oc1ccc(/C=N/Nc2ccccc2)cc1)c1ccccc1 | -16 | 15 | 58* | 4 | . | -0.7
Cc1ccc(C)n1-c1cccc(NC(=O)c2ccccc2)c1 | . | . | 93* | . | -2 | 0.35
CCN(CC)c1ccc(NC(=O)C2CC3CCC2C3)cc1 (stereo unspecified) | . | . | 96* | . | 0 | -0.82
Cc1cccc(NC(=O)CSc2nnc(NC(=O)c3ccco3)s2)c1 | . | . | 14 | . | . | .
C=CCn1c(SCN2C(=O)c3ccccc3C2=O)nc2ccc(Cl)cc2c1=O | . | . | . | . | . | -0.62
Cc1cc(C)nc(N/N=C/c2ccccc2OCc2ccc([N+](=O)[O-])cc2)n1 | . | . | . | . | . | -1.2
Nc1ccc2c3c(cccc13)CC2 | 12 | -10 | . | 51* | -2 | 0
CCOC(=O)C(NC(=O)c1ccc(Cl)cc1Cl)(Nc1ccc(C)cc1)C(F)(F)F (stereo unspecified) | -9 | 7 | 7 | -20 | . | -0.86
O=[N+]([O-])c1ccc2nc(CCCO)[nH]c2c1 | . | . | 2 | . | . | .
O=C(NCC1CCCO1)c1ccc(S(=O)(=O)N2CCC(c3nc4ccc(Cl)cc4[nH]3)CC2)cc1 (stereo unspecified) | 81* | -81 | 4 | -20 | . | 0.6
CCOC(=O)c1cnc2ccc(C)cc2c1Nc1ccc(N2CCOCC2)cc1 | -14 | 14 | 100* | -11 | -1 | -1.6
O=C(Nc1ccc(Cl)c(C(F)(F)F)c1)C1CCCN(S(=O)(=O)c2cnc[nH]2)C1 (stereo unspecified) | 92* | -92 | 4 | 14 | 4 | 0.79
Cc1ccc(C)n1-c1ccc(C(=O)Nc2ccccc2)cc1 | . | . | -6 | . | -1 | 0.1
SMILES | sEH inhibitor | sEH activator | E-sel TNF inh | F-actin modifier | Phagocytosis inh | sdo1 growth
Cc1nc2ccccc2n1-c1nc(-c2ccco2)cc(C(F)(F)F)n1 | . | . | 100* | . | 0 | -0.7
CCCCCn1c2nc3ccccc3nc2c2c(=O)n(CC3CCCO3)c(C)nc21 (stereo unspecified) | . | . | . | . | 0 | .
Cn1cc(C(=O)c2ccc(Cl)cc2)cc1-c1nc2ccccc2n1C | -13 | 10 | 9 | 3 | 4 | -1.8
CSC(=Nc1cccc(C)c1)NC#N | . | . | -3 | . | -3 | -0.02
CC(=NCc1cccc(Cl)c1)c1nc(-c2ccco2)oc1O | . | . | 1 | . | 2 | -1.6
O=C(O)CCC(=O)Nc1ccc(Br)c(Cl)c1 | 5 | -4 | 75* | 0 | 2 | 1.3
Cc1ccc(NS(=O)(=O)c2cc(-c3n[nH]c(=O)c4ccccc34)ccc2C)cc1 | . | . | -3 | . | 0 | -0.07
CC(c1ccccc1)N1CCn2c(nc3cc(NC(=O)NC4CCCCC4)ccc32)C1 (stereo unspecified) | 97* | -97 | -26 | -16 | 0 | -0.36
O=S1(=O)CCN(C(CO)c2ccccc2)CC1 (stereo unspecified) | . | . | -11 | . | . | .
CCn1cc(C(=O)O)c(=O)c2cc(F)c(N3CCN(C(=O)Nc4ccccc4)CC3)cc21 | 6 | -8 | -9 | . | -1 | 1.5
CCOc1ccc(CCNC(=O)C2CCN(S(=O)(=O)CC)CC2)cc1OCC | 0 | -2 | -2 | 26 | . | 1.2
CCN(CC)S(=O)(=O)c1ccc(-c2nnc(SCC(=O)Nc3ccc(OC)cc3)o2)cc1 | 16 | -15 | 64* | 12 | . | -1.9
COC(=O)c1nnn(-c2ccc(Cl)c(Cl)c2)c1C(=O)OC | . | . | 73* | . | . | .
Cc1ccc(S(=O)(=O)Nc2ccccc2CNc2cccc(C)n2)cc1 | . | . | 24 | . | -4 | -0.73
CCCN(CCC)S(=O)(=O)c1ccc(NS(=O)(=O)c2ccc(F)cc2)cc1 | 8 | -7 | -16 | -17 | -2 | -0.5
Cn1ccc(C(=O)Nc2ccc(Br)cc2Br)n1 | . | . | -3 | . | 6 | -0.4
Cc1ccc(NC(=O)NCCCc2ccccc2)cc1 | 83* | -83 | -57 | 11 | 0 | -0.74
Cc1ccccc1C(=O)N1CCC(C(=O)Nc2ccc3c(c2)OCCO3)CC1 | 29 | -28 | 8 | 1 | -1 | 0.45
O=C(CCN1C(=O)C2C3C=CC(C3)C2C1=O)NCC1CCCO1 (stereo unspecified) | 8 | -9 | . | 69* | -1 | 0.06
CCC(NS(=O)(=O)c1ccc(C)cc1)C(=O)Nc1ccc(NC(C)=O)cc1 (stereo unspecified) | 12 | -10 | -25 | 11 | -1 | 1.2
CCOc1ccc(N/C=C/C(=O)c2ccc(OC)cc2)c([N+](=O)[O-])c1 | -18 | 18 | 23 | 7 | . | 0.55
O=C1CC(c2ccccc2)CC2=C1C(c1ccccn1)Nc1ccccc1N2 (stereo unspecified) | -8 | 6 | -7 | -8 | -2 | 1.1
CCOC(=O)c1ccc(NC(=S)NCC(O)c2ccccc2)cc1 (stereo unspecified) | 15 | -13 | 73* | 18 | -1 | -0.32
Cc1ccc2c(c1)c1c3n2CCCN(Cc2ccccc2)C3CCC1 (stereo unspecified) | 6 | -5 | . | -4 | 38*[artifact] | -1.9
Cc1c(C(=O)NC2CCCc3ccccc32)oc2ccc(S(=O)(=O)N3CCCC3)cc12 (stereo unspecified) | 1 | 1 | 9 | 16 | -2 | 0.32
CCOC(=O)c1sc(NC(=O)c2ccc(C)s2)cc1C | 87* | -86 | -18 | 11 | . | -1.2
O=C(NCCCc1ccccc1)Nc1cccc(Cl)c1 | . | . | . | . | 0 | -0.47
Cc1noc(C)c1C(=O)NCCC1=CCCCC1 | 0 | -2 | 64* | -8 | -3 | 0.36
